# The campaign covered roughly 200,000 compounds. About 360 (0.18%) were called active. The sample holds actives, similar compounds and a random draw of the others, so the mix is not that of the screen. Values without a mark were called inactive. No stated cut-off is given here; in the data, active means inhibition above about 25%; inactive means the rest.
# Molecular target: Toll-like receptor 4 (Homo sapiens) + Myeloid differentiation primary response protein MyD88 (Homo sapiens) (UniProt O00206+Q99836)
# Assay: inhibitors of TLR4-MyD88 association in cells, primary screen, cell-based, HeLa CL3-4, BLA complementation, FRET ratio (AID 861);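 further: 0% = vehicle and 100% = reference inhibitor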
# Conditions: HeLa CL3-4 TLR4/MyD88 BLA complementation, at 8.4 µM, active compounds read high
# Toll-like receptor 4 (Homo sapiens) + Myeloid differentiation primary response protein MyD88 (Homo sapiens), sequence (O00206 whole entry, looked up): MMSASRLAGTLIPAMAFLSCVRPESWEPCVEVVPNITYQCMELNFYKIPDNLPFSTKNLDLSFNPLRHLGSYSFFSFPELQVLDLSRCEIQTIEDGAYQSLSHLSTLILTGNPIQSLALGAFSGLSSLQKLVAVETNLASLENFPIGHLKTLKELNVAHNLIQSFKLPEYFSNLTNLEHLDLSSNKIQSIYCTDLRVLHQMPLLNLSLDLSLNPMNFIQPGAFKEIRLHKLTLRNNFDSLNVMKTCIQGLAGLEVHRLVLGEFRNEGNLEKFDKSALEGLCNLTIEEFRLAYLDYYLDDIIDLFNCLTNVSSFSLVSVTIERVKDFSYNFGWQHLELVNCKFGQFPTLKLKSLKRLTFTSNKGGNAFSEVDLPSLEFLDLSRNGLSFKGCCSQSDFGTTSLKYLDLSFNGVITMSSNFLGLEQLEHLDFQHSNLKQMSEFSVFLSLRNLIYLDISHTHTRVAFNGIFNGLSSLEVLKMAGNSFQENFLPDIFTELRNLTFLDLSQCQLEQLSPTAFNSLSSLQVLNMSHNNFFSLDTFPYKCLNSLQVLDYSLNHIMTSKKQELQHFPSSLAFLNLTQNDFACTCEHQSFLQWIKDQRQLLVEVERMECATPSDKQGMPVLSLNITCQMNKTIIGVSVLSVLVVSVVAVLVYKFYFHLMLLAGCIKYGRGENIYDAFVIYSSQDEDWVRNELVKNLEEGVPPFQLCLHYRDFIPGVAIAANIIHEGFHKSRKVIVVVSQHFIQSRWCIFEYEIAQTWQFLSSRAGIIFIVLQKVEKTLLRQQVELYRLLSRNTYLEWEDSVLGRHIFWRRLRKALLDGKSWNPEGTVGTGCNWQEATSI
# Toll-like receptor 4 (Homo sapiens) + Myeloid differentiation primary response protein MyD88 (Homo sapiens), sequence (Q99836 whole entry, looked up): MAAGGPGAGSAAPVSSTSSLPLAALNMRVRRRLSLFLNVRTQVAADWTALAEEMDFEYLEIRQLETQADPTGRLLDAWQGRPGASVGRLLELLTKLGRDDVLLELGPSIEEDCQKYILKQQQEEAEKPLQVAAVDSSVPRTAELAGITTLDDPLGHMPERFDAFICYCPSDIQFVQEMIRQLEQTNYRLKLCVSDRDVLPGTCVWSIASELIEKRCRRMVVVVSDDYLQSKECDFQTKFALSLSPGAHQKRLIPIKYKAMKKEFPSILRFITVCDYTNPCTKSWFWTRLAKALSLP
row,Compound,inhibition
1,CN(C)CCCN=Cc1c(O)n(Cc2ccco2)c(=O)[nH]c1=O,-1.36%
2,CC(C)c1ccc(O)c(CN2CCN(c3ccccc3)CC2)c1,-8.07%
3,COc1ccc(CN2CCN(c3ccccc3F)CC2)c(OC)c1,29.3% (active)
4,CCOc1ccc(C2SCC(=O)Nc3c2c(C)nn3C2CCOC(C)(C)C2)cc1 (stereo not given),-12%
5,Fc1cccc(F)c1CN1CCN(Cc2c(F)cccc2F)CC1,6.5%

# Reference: PubChem BioAssay AID861 (The Scripps Research Institute Molecular Screening Center, 2007)
